In all, about 5,500 compounds went through this assay and about 2,000 (36%) were called active. Roughly 18% stayed inconclusive and do not appear here. Rule as the data show it: active = normalized growth mostly below about 0.91 (no sharp cut-off); inconclusive = no clear call, values can overlap the other calls; inactive = mostly above about 0.92. The list shows a part of the results.
Assay: chemical genetic growth profiling, strain panel (AID 1159580);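 also: tested at 20 µM; growth read once vehicle control cultures reached saturation at 30 °C; 1 = growth at the plate median or of vehicle wells; lower values mean less growth of the strain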
Conditions: growth OD

Measured: normalized growth

COc1ccc(OC)c(C(O)CNC(=O)CN)c1 (stereo not given)
inactive: S. cerevisiae deletion strains, locus YKL009W, strain mrt4, hits give low values 0.969 | S. cerevisiae deletion strains, locus YKL068W, hits give low values 0.985 | S. cerevisiae deletion strains, locus YKL085W, strain MDH1 (second series), hits give low values 0.984 | S. cerevisiae deletion strains, locus YKL085W, strain MDH1, hits give low values 0.984 | S. cerevisiae deletion strains, locus YKL160W, strain elf1, hits give low values 1 | S. cerevisiae deletion strains, locus YKL190W, strain CNB1, hits give low values 0.984 | S. cerevisiae deletion strains, locus YKR001C, strain vps1, hits give low values 0.96 | S. cerevisiae deletion strains, locus YKR026C, strain gcn3, hits give low values 1.01 | S. cerevisiae deletion strains, locus YKR091W, strain srl3, hits give low values 0.996 | S. cerevisiae deletion strains, locus YLL001W, strain dnm1, hits give low values 1.01 | S. cerevisiae deletion strains, locus YLL026W, hits give low values 0.999 | S. cerevisiae deletion strains, locus YLL041C, strain sdh2, hits give low values 0.995 | S. cerevisiae deletion strains, locus YLR027C, strain aat2, hits give low values 1 | S. cerevisiae deletion strains, locus YLR039C, strain RIC1, hits give low values 0.966 | S. cerevisiae deletion strains, locus YLR058C, strain SHM2, hits give low values 0.976 | S. cerevisiae deletion strains, locus YLR102C, strain apc9, hits give low values 0.982 | S. cerevisiae deletion strains, locus YLR113W, strain HOG1, hits give low values 1.05 | S. cerevisiae deletion strains, locus YLR221C, strain rsa3, hits give low values 1 | S. cerevisiae deletion strains, locus YLR258W, strain gsy2, hits give low values 1 | S. cerevisiae deletion strains, locus YLR262C, strain YPT6 (second series), hits give low values 1.01 | S. cerevisiae deletion strains, locus YLR262C, strain YPT6, hits give low values 0.956 | S. cerevisiae deletion strains, locus YLR268W, strain sec22, hits give low values 0.996 | S. cerevisiae deletion strains, locus YLR320W, strain mms22, hits give low values 1.03 | S. cerevisiae deletion strains, locus YLR330W, strain CHS5, hits give low values 1 | S. cerevisiae deletion strains, locus YLR342W, strain FKS1 (second series), hits give low values 1.04 | S. cerevisiae deletion strains, locus YLR342W, strain FKS1, hits give low values 1.01 | S. cerevisiae deletion strains, locus YLR357W, strain rsc2, hits give low values 1.02 | S. cerevisiae deletion strains, locus YLR370C, strain arc18, hits give low values 1 | S. cerevisiae deletion strains, locus YLR371W, strain rom2, hits give low values 0.974 | S. cerevisiae deletion strains, locus YLR384C, strain iki3, hits give low values 1.02 | S. cerevisiae deletion strains, locus YLR418C, strain cdc73, hits give low values 0.973 | S. cerevisiae deletion strains, locus YML016C, strain PPZ1, hits give low values 0.99 | S. cerevisiae deletion strains, locus YML032C, strain rad52, hits give low values 0.959 | S. cerevisiae deletion strains, locus YML120C, strain ndi1, hits give low values 0.993 | S. cerevisiae deletion strains, locus YML124C, strain tub3, hits give low values 0.981 | S. cerevisiae deletion strains, locus YMR058W, strain fet3, hits give low values 1 | S. cerevisiae deletion strains, locus YMR078C, strain ctf18, hits give low values 0.976 | S. cerevisiae deletion strains, locus YMR125W, strain sto1, hits give low values 1 | S. cerevisiae deletion strains, locus YMR129W, hits give low values 1 | S. cerevisiae deletion strains, locus YMR205C, strain PFK2, hits give low values 1.02 | S. cerevisiae deletion strains, locus YMR223W, strain ubp8, hits give low values 0.993 | S. cerevisiae deletion strains, locus YMR231W, strain pep5, hits give low values 1.02 | S. cerevisiae deletion strains, locus YMR263W, strain SAP30, hits give low values 0.988 | S. cerevisiae deletion strains, locus YMR307W, strain GAS1, hits give low values 1.05 | S. cerevisiae deletion strains, locus YNL067W, strain RPL9B, hits give low values 0.971 | S. cerevisiae deletion strains, locus YNL071W, strain lat1, hits give low values 0.99 | S. cerevisiae deletion strains, locus YNL128W, strain TEP1, hits give low values 0.983 | S. cerevisiae deletion strains, locus YNL153C, strain GIM3, hits give low values 0.961 | S. cerevisiae deletion strains, locus YNL183C, strain NPR1, hits give low values 1 | S. cerevisiae deletion strains, locus YNL209W, strain ssb2, hits give low values 0.998 | S. cerevisiae deletion strains, locus YNL233W, strain BNI4, hits give low values 1.01 | S. cerevisiae deletion strains, locus YNL248C, strain rpa49, hits give low values 0.998 | S. cerevisiae deletion strains, locus YNL250W, strain rad50, hits give low values 0.968 | S. cerevisiae deletion strains, locus YNL271C, strain bni1, hits give low values 0.982 | S. cerevisiae deletion strains, locus YNL298W, strain CLA4, hits give low values 0.986 | S. cerevisiae deletion strains, locus YNL307C, strain MCK1, hits give low values 0.96 | S. cerevisiae deletion strains, locus YNL322C, strain KRE1 (second series), hits give low values 0.997 | S. cerevisiae deletion strains, locus YNL322C, strain KRE1, hits give low values 0.989 | S. cerevisiae deletion strains, locus YNR049C, strain mso1, hits give low values 1 | S. cerevisiae deletion strains, locus YNR052C, strain pop2, hits give low values 0.973 | S. cerevisiae deletion strains, locus YOL006C, strain TOP1, hits give low values 0.933 | S. cerevisiae deletion strains, locus YOL012C, strain htz1 0.916 | S. cerevisiae deletion strains, locus YOL147C, strain pex11, hits give low values 0.982 | S. cerevisiae deletion strains, locus YOR001W, strain rrp6, hits give low values 0.996 | S. cerevisiae deletion strains, locus YOR061W, strain CKA2, hits give low values 0.967 | S. cerevisiae deletion strains, locus YOR069W, strain VPS5, hits give low values 0.995 | S. cerevisiae deletion strains, locus YOR070C, strain gyp1, hits give low values 0.997 | S. cerevisiae deletion strains, locus YOR080W, strain dia2, hits give low values 1.01 | S. cerevisiae deletion strains, locus YOR083W, strain WHI5, hits give low values 1.01 | S. cerevisiae deletion strains, locus YOR106W, strain vam3, hits give low values 1.02 | S. cerevisiae deletion strains, locus YOR136W, strain idh2, hits give low values 0.977 | S. cerevisiae deletion strains, locus YOR144C, strain elg1, hits give low values 0.99 | S. cerevisiae deletion strains, locus YOR184W, strain ser1, hits give low values 0.97 | S. cerevisiae deletion strains, locus YOR231W, strain MKK1, hits give low values 1.05 | S. cerevisiae deletion strains, locus YOR265W, strain rbl2, hits give low values 0.998 | S. cerevisiae deletion strains, locus YOR270C, strain vph1, hits give low values 1.03 | S. cerevisiae deletion strains, locus YOR290C, strain snf2, hits give low values 0.997 | S. cerevisiae deletion strains, locus YOR316C, strain cot1, hits give low values 0.96 | S. cerevisiae deletion strains, locus YPL051W, strain arl3, hits give low values 1 | S. cerevisiae deletion strains, locus YPL055C, strain LGE1, hits give low values 0.94 | S. cerevisiae deletion strains, locus YPL078C, strain atp4, hits give low values 1.01 | S. cerevisiae deletion strains, locus YPL106C, strain sse1, hits give low values 1.01 | S. cerevisiae deletion strains, locus YPL240C, strain hsp82, hits give low values 0.997 | S. cerevisiae deletion strains, locus YPL256C, strain CLN2, hits give low values 1.01 | S. cerevisiae deletion strains, locus YPR119W, strain clb2, hits give low values 0.985 | S. cerevisiae deletion strains, locus YPR141C, strain kar3, hits give low values 0.966 | S. cerevisiae deletion strains, locus YPR163C, strain tif3, hits give low values 0.983 | S. cerevisiae deletion strains, locus YPR167C, strain met16, hits give low values 0.98 | S. cerevisiae deletion strains, strain wtn01, hits give low values 1.01 | S. cerevisiae strains, strain wild type, hits give low values 0.977
